# Bioassay records from PubChem.
# TTR transcr act: TTR transcription activation, primary screen; SH-SY5Y TTR promoter Gaussia luciferase, luminescence; 100% = recombinant luciferase protein wells; AID 1117267; actives 1.3% (n = 92,000); activation, % at 16.7 µM;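 active = activation above the mean of all tested compounds plus 3 SD, cut at about 9.5% in these data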;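 note: cells exposed to compounds for one day before reading; 0% = median of all test compound wells on the plate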
# TTR inh HuH7: HuH7 TTR transcription inhibition, counter-screen. shares compounds with TTR transcr act. HuH7 TTR promoter-Gaussia luciferase reporter, luminescence. inhibition, % at 16.7 µM. actives 4% (n = 1,100);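 active = average inhibition above the solvent-only control wells' mean plus 3 SD, cut at about 15% in these data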;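 note: 0% = cells with DMSO only and 100% = cells with inhibitor control FD; inhibitors lower well luminescence so higher value means more inhibition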
# TTR act confirm: human TTR transcription activation, confirmation; activation, % at 16.7 µM; AID 1117280; shares compounds with TTR transcr act; SHSY5Y TTR promoter Gaussia luciferase, luminescence; 100% = purified Lucia enzyme wells, no cells; 1,100 tested, under 10 active;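 active = mean activation above a set limit taken from the earlier primary screen, cut at about 11% in these data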;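 note: 0% = DMSO-treated cells and 100% = recombinant Lucia luciferase without cells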
# * hit, by the source's call. The entries come from a sample that favours hits as a whole.
SMILES,TTR transcr act,others
COC(=O)c1ccc2cn[nH]c2c1,3,
CC1CN(c2ccc(Oc3ccccc3)cc2)c2nc3c(c(=O)n(CC(N)=O)c(=O)n3C)n2C1 (stereo not given),6,
CC(=O)Nc1sc2c(c1-c1nc3ccccc3s1)CCOC2,-1,
C[C@H]1[C@@H](OC(=O)NC2CCC2)CC[C@@]23CCCN2C(=O)CCC[C@@H]13,0,
O=C(CO/N=C/c1c(Cl)cccc1Cl)NNC(=O)c1cccc(Cl)c1,2,
CCn1c(SCC(=O)Nc2ccc(C)cc2)nnc1-c1ccccn1,0,
CN(C)c1cccc(-c2cnc(N3CCC(C(N)=O)CC3)nc2)c1,1,
CC1(C(=O)Nc2ccc3c(c2)OCCO3)CCC(=O)N1CC(F)(F)F (stereo not given),-2,
COCCn1c(SCC(=O)Nc2ccc(S(N)(=O)=O)cc2)nc2ccccc21,9.8*,TTR inh HuH7=-8;TTR act confirm=-1
CCOc1ccc(-c2nc(CSCC(=O)NC3CCC3)c(C)o2)cc1,-2,
COC(=O)c1ccc[n+](CC(=O)Nc2ccc(OC(F)F)cc2)c1,7,
C[C@@H]1CCCCCCCCC(=O)OCCN(C(=O)OC(C)(C)C)[C@H](C)CCCCCCCCC(=O)OCCN(C(=O)OC(C)(C)C)[C@H](C)CCCCCCCCC(=O)OCCN(C(=O)OC(C)(C)C)[C@H](C)CCCCCCCCC(=O)OCCN1C(=O)OC(C)(C)C,19*,
O=C(NCCc1csc(-c2cccnc2)n1)c1ccccc1Br,18*,TTR inh HuH7=-17;TTR act confirm=1
C=C(C)[C@@H](O)COc1c2ccoc2cc2oc(=O)ccc12,10*,TTR inh HuH7=-6;TTR act confirm=0
CCNc1ncnc2c1cnn2C1CCCO1 (stereo not given),10*,TTR inh HuH7=-8;TTR act confirm=1
CCn1c(SCC(=O)Nc2cccc(OC)c2)nnc1-c1ccc(Cl)cc1,1,
CC1CC(=O)Nc2ccccc2N1C(=O)CSc1nnnn1C (stereo not given),14*,TTR inh HuH7=-6;TTR act confirm=0
COC(=O)Cn1ncn2c(cc3oc(C)cc32)c1=O,25*,TTR inh HuH7=-15;TTR act confirm=0
COc1cc(C2(c3ccc(O)c(OC)c3)C(=O)N(C)c3ccc(C)cc32)ccc1O,1,
CCCCCCCCN1C(=O)[C@@H](CC(=O)NCCCN2CCCC2=O)C[C@@]2(C(=O)OC)C1=C[C@H](C(C)C)O[C@@H]2C1CC1,-1,
CCCC[C@H]1C2CC(OC(=O)Nc3ccc(F)cc3)C(C2)[C@H]2CCCCN21 (stereo not given in full),-1,
FC(F)(F)c1cccc(N2CCN(C(=S)Nc3nccc4ccccc34)CC2)c1,4,
O=C(CCl)NNC(=O)c1c(O)c2ccccc2[nH]c1=O,-2,
O=C(C1CC1)n1ccc2ccc(-c3ccc4ccn(Cc5ccccc5)c4c3)cc21,1,
COc1cccc(Sc2cc(N3CCOCC3)nc(-c3ccccc3)n2)c1,-2,
SMILES,TTR transcr act,others
c1ccc2cc(Cn3ccc4ccc(-c5ccc6cc[nH]c6c5)cc43)ccc2c1,0,
O=S(Cc1cc(Sc2ccccc2)nc(-c2ccccc2)n1)c1ccccc1 (stereo not given),12*,TTR inh HuH7=12;TTR act confirm=-1
O=C(NCCc1nc2ccccc2n1C/C=C/c1ccccc1)C1CCCCC1,-1,
CCOc1ccc(CCNC(=O)c2cc3sccc3n2Cc2cccc(C)c2)cc1OCC,3,
Cc1cccc(Nc2nc(N)c([N+](=O)[O-])c(N3CCN(C)CC3)n2)c1,1,
Cn1cccc1/C=N/NC(=O)CSc1nc2ccccc2[nH]1,2,
CCOC(=O)Cc1csc(Nc2ccc(Cl)cc2)n1,-1,
Cn1cccc1/C=N/NC(=O)Cc1ccccc1,1,
O=C(CNC1CCCC1)Nc1cc(Cl)ccc1[N+](=O)[O-],-2,
CC(C)CNC(=O)OCc1cn(Cc2ccc(F)cc2F)nn1,0,
CN(C)S(=O)(=O)c1cccc(NC(=O)CSc2nncn2C)c1,12*,TTR inh HuH7=-6;TTR act confirm=5
C=CCNC1CCC12CCC(c1ccccc1)CC2 (stereo not given),5,
Cc1cc(C)c2c(N)c(C(=O)Nc3ncc(C)s3)sc2n1,3,
O=C(O)CCNS(=O)(=O)c1ccccc1,0,
S=c1[nH]nc(-c2cc(-c3ccccc3)n[nH]2)n1/N=C/c1ccc(Cl)cc1,1,
C[C@H]1C2CC(OC(=O)NCc3ccc(Cl)cc3)C(C2)[C@H]2CCCCN21 (stereo not given in full),1,
Cc1ccnc(NC(=S)N2CC3CN(c4cccc(C(F)(F)F)c4)CC3C2)c1 (stereo not given),3,
CCOc1ccc(-n2c(SCC(=O)Nc3ccc4c(c3)OCCO4)nc3c(c2=O)SCC3)cc1,0,
COc1cccc2cc(C(C)N(CCCN3CCOCC3)C(=S)Nc3cccc(C)c3)oc12 (stereo not given),-1,
